From PubChem BioAssay AID602438 (Sanford-Burnham Center for Chemical Genomics, 2012)
Where “and” joins values, the source holds several entries; their conditions need not be identical. Equal values may be shown once. In all, about 360,000 compounds went through this assay and about 3,100 (0.86%) were called active.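 Rule for the calls: active = inhibition or corrected inhibition above about 18%, plus a signal ratio from 0.5 to 1.5 (limit read from the data, passing the limit was not always enough); inactive = the rest.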 Shown is part of a subset that was picked to be rich in actives.

Target: Neuropilin-1 (Homo sapiens) (UniProt O14786)
Experiment: NRP-1/CendR peptide interaction modulators – biochemical, fluorescence polarization, uHTS, primary screen (AID 602438)
Conditions: FAM-RPARPAR peptide binding to NRP-1, fluorescence polarization; at 25 µM; hits give high values

Neuropilin-1 (Homo sapiens), sequence (O14786 whole entry, looked up): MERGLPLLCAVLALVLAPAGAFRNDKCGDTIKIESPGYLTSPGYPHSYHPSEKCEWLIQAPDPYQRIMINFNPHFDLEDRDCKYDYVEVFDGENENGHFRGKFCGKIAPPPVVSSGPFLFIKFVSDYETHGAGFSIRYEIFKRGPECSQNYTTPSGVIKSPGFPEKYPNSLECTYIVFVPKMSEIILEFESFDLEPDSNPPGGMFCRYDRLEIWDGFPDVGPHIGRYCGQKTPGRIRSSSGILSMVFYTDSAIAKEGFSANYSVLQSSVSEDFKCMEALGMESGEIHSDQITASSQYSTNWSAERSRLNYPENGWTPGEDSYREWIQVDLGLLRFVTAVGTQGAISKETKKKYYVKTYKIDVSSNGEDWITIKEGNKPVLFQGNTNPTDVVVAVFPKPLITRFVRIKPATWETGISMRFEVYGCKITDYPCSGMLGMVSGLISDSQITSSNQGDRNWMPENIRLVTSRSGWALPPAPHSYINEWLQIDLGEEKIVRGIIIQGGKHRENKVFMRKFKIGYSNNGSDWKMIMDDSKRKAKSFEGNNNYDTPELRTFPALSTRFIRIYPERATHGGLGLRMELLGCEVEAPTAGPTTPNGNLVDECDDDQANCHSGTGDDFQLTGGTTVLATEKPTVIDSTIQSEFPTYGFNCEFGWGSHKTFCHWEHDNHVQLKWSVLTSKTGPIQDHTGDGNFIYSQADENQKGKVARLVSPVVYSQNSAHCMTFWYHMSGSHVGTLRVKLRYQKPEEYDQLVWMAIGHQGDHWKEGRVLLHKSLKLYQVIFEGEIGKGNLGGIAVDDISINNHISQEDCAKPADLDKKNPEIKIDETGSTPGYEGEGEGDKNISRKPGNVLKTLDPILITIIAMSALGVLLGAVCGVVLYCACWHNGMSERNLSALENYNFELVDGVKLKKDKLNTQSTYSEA

inhibition, active:
CC1CCC(NC(=O)CN(C)S(=O)(=O)c2ccc3c(c2)c(=O)n(C)c(=O)n3C)CC1 (centres undefined) 25.4%
COC(=O)CCCC1=CC2=CC(=O)C(C)(OC(=O)c3cccs3)C(=O)C2=CN1CC1CC1 (centres undefined) 36.2%
CN(C(=O)C1CCN(c2ncnc3c2nc2n3CCCCC2)CC1)C1CCCCC1 18.4%
COc1ccc(CCN=C2SCC(=O)N2Cc2ccccc2)cc1OC 32.3%
COc1cc(/C=C/c2ccc(/C=C/c3cc(OC)c(OC)c(OC)c3)cc2)cc(OC)c1OC 20.5%
Cn1c(=O)c2c(nc(OCc3cccnc3)n2Cc2ccccc2)n(C)c1=O 28.5%
COc1ccc(-c2c(C#N)cnc(C)c2C)c(O)c1OC 37.9%
Cc1ccc(N(C(=O)c2ccc(CN3CCOCC3)o2)C(C(=O)NCCC(C)C)c2cccs2)c(C)c1 (centres undefined) 26.1%
COc1ccc(-c2c(C)cc3oc(=O)cc(-c4ccccc4)c3c2C)cc1C=O 34.1%
CCOC(=O)C1(C)CCCN(C(=O)c2cccc(Cl)c2)C1 (centres undefined) 20%
Cc1cccc(C)c1NC(=O)CN1CCN(c2ccc(F)cc2)CC1 19.5%
O=C(O)c1ccccc1N=N/C(=N/Nc1cc(S(=O)(=O)O)ccc1O)c1ccccc1 41.5%
Cc1cc(=O)oc2c(C)c(OCC(=O)NCCN3CCOCC3)ccc12 25.8%
CC(OC(=O)c1ccc([N+](=O)[O-])cc1)C(=O)NCC1CCCCC1 (centres undefined) 23.5%
CC1O[C@H](OC2C(COC3OC(CO)C(O)[C@H](O)C3O)OC(OC3CC[C@]4(C)C(CC[C@@]5(C)[C@@H]4C=C[C@]46OC[C@@]7(CCC(C)(C)C[C@H]74)C(O)C[C@@]56C)C3(C)C)C(O)C2O)C(O)C(O)C1O (some centres undefined) 23.7%
O=C1NC[C@@H](c2ccccc2)OC(=O)[C@H](Cc2ccc(F)cc2)CC/C=C/C[C@H]1CC(=O)N(CCO)Cc1ccccc1 23.4%
CCOC(=O)c1csc(CCNC(=O)c2oc3c(Cl)cc(C)cc3c2C)n1 24.9%
Cc1cc(CNC(=O)C2CCC(=O)N(CCc3ccc(Cl)cc3)C2)no1 (centres undefined) 28.7%

inhibition, inactive:
Cc1nc2ccc(C(=O)N(C)CC3CCCN(CCc4ccc(Cl)cc4)C3)cc2[nH]1 (centres undefined) 8.8%
COCCn1c(SCc2nc3cc(OC)c(OC)cc3c(=O)[nH]2)nnc1-c1ccncc1 14.6%
Cc1cc(OC(C)C(=O)NC2CC(C)(C)NC(C)(C)C2)c2c(C)cc(=O)oc2c1 (centres undefined) 1.2%
CCOC(=O)c1c(NC(=O)COC(=O)c2ccc(S(=O)(=O)C(F)F)cc2)sc(C(=O)N(C)C)c1C -19.4%
CCOC(=O)C1=C(N)N2C(=O)C(C)SC2=C(C(=O)OCC)C1c1cc(OC)c(OC)c(OC)c1 (centres undefined) 6.5%
O=C(NC1CCCC1)C(NS(=O)(=O)c1ccc(Br)s1)c1ccccc1 (centres undefined) -3%
Cc1cc(=O)oc2c(C)c(OCC(=O)NCCc3ccc(S(N)(=O)=O)cc3)ccc12 -18.3%
Cc1ccc(C(=O)NC(C)C(c2cccs2)N2CCOCC2)cc1C (centres undefined) -2%
CCOC(=O)c1cnn(Cc2ccccc2Cl)c1N -3.4%
CCc1nnc(NC(=O)CSc2nnc(COc3ccc(C#N)cc3)n2-c2ccccc2)s1 0.5%
O=C1CCC(Cc2ccccc2)N1 (centres undefined) -7%
CN(CCCNC(=O)CN1C(=O)CC(C)(C)S(=O)(=O)c2ccccc21)C1CCCCC1 12.4%
CO[C@@H]1CN(C)C(=O)c2cc(NC(=O)Nc3cc(F)ccc3F)ccc2OC[C@H](C)N(C(=O)c2ccccn2)C[C@@H]1C 2.7%
COc1ccc(-c2ccc3nnc(SCC(=O)Nc4ccc(NC(C)=O)cc4)n3n2)cc1 -19%
COC(=O)C1(C(=O)OC)C[C@H](c2ccccc2)N(Cc2ccccc2OC)[C@@H]1c1ccccc1 18.8%
Cc1cc(S(=O)(=O)c2cc3ccc(O)c(C)c3oc2=O)ccc1F 6%
Cc1cc(/C=N/NC(=O)CC2(C)OCCO2)c(C)n1-c1ccc(Cl)c(Cl)c1 -7.8%
CC1(C(=O)Nc2ccc3c(c2)OCCO3)CSCC(=O)N1CCOc1ccccc1 (centres undefined) -11.3%
CCOC(=O)C1=CC[C@@H](c2ccccc2)N(S(=O)(=O)c2ccc(C)cc2)[C@H]1c1ccc(CC)cc1 11.1%
c1ccc(CCC2=NCCn3cccc32)cc1 -28.1% and -1.3%
CCOC(=O)N1CCN(C(c2ccnc3ccccc23)c2nnnn2-c2c(C)cccc2C)CC1 (centres undefined) -13.7%
Cc1nc2c(-c3ccc(F)cc3)c(C)nn2c(C)c1CCC(=O)N1CCN(c2ccccn2)CC1 -14.2%
CCN(CC)S(=O)(=O)c1ccc(CNC(=O)CN2C(=O)NC3(CCc4ccccc43)C2=O)cc1 (centres undefined) -10.1%
Cc1ccc(C)c(NC(=O)C(c2ccccc2)N2CCN(CC(=O)NC3CC3)CC2)c1 (centres undefined) -1.3%
CC(Oc1cc2oc(=O)c3c(c2cc1Cl)CCCC3)C(=O)NCc1ccncc1 (centres undefined) -1.5%
COc1ccccc1NC(=O)COC(=O)CNC(=O)C1CCCCC1 9.6%
O=C(CSc1n[nH]c(-c2cccnc2)n1)Nc1ccnc2ccccc12 -6.1%
CC(=O)N1CC2(C)CN(C(C)=O)CC(C)(C1)C2=O 11.7%
CCN(CC)N=Nc1cccc(NC(C)=O)c1 1.7%
Cc1ccc(NC2CCCN(C(=O)CCc3cn[nH]c3)C2)cc1C (centres undefined) 5.4%
COc1cc(OC)cc(C(=O)NC(C(=O)N2CCC2)C(C)C)c1 (centres undefined) -2.9%
CC(=O)NCC(=O)N(C)C(C(=O)Nc1ccc2c(c1)OCCO2)c1ccccc1 (centres undefined) -6%
CCC(=O)NNc1cc(=O)c2c(=O)n(C)c(=O)n(C)c2[nH]1 1.9%
CC1CCCCC12NC(=O)N(CC(=O)Nc1ccc(S(=O)(=O)Nc3ncccn3)cc1)C2=O (centres undefined) -8.9%
COC(=O)c1onc(-c2c(OC)cc(OC)cc2OC)c1C(=O)OC 2.6%
Cc1ccc(S(=O)(=O)N2CCC(=O)N([C@H](COCc3ccccc3)Cc3ccccc3)CC2)cc1 -15.7%
O=C(C(NS(=O)(=O)c1cccc2nsnc12)c1ccccc1)N1CCN(c2ccccc2)CC1 (centres undefined) 3.4%
CC(NC(=O)COC(=O)Cn1cc(C(F)(F)F)ccc1=O)c1ccccc1 (centres undefined) -13.9%
CCCNC(=O)c1cc2c(c(-c3cccc(-c4ccc(C#N)cc4)c3)n1)[C@@H](CCO)N(C(=O)CC)C2 8.8%
CCN(CC(=O)Nc1cc(Cl)ccc1C)C(=O)Cn1c(=O)cnc2ccccc21 9%
C[C@H]1CC[C@]2(O[C@@H](CCO)C[C@@H](O)[C@@H]2O)O1 13.5%
C[C@H](CO)N1C[C@H](C)[C@@H](CN(C)C(=O)c2cnccn2)Oc2ncc(Br)cc2C1=O 2.9%
CCOCc1nnc(NC(=O)CSc2ccc(C)cc2)s1 -1%
Cc1cc(C)c(CN2CCN(C(=O)Cn3ccc(NC(=O)OCc4ccccc4)nc3=O)CC2)c(C)c1 3.3%
COc1cccc(CNC(=O)C2CCN(S(=O)(=O)c3cccc4cccnc34)CC2)c1 -3%
Cc1cc(N2C(=O)c3ccc(C(=O)NCc4ccccc4)cc3C2=O)no1 -12.4%
CC1CC(C)(C)n2c(O)c(N=NC(N)=S)c3cccc1c32 (centres undefined) 6.2%
CCOC(=O)c1ccc(NC(=S)N2CCN(c3ccccn3)CC2)cc1 11.2%
Cc1cc(C(C)(C)C)cc(S(=O)(=O)Nc2ccc(C(=O)O)cc2)c1C 7.7%
Cc1onc(-c2ccccc2)c1C(=O)N1CCN(S(=O)(=O)c2ccccc2C(F)(F)F)CC1 -195%
COC(=O)C1CCN(CC(N)=O)CC1 -10.1%
COc1ccc(C(=O)NC2CC(C)(C)NC(C)(C)C2)cc1OC -3.8%
COc1ccc(Cl)cc1S(=O)(=O)N1CCC(O)(c2ccc(Cl)cc2)CC1 3%
Cc1cc(N=CC2=C(O)CCCC2=O)no1 10.1%
Cc1cccc(C)c1NC(=O)C(c1ccc(C(F)(F)F)cc1)n1c(=O)c(-c2ccco2)nc2ccccc21 (centres undefined) -67%
C=C(C)CSc1nc(N)c2c3c(sc2n1)CCC3 -0.3%
O=C(NCc1ccco1)c1ccc(NS(=O)(=O)c2cccc([N+](=O)[O-])c2)cc1 6.8%
COC(=O)c1cc(OCC(=O)NC2CCCc3ccccc32)cc(C(=O)OC)c1 (centres undefined) 11.6%
CC1CCCCN1CCCNC(=O)Cn1ncc2c([nH]c3ccccc32)c1=O (centres undefined) 6.7%
CCC(NC(=O)c1cc(COc2ccc(F)c(F)c2)on1)c1ccncc1 (centres undefined) 1.4%
CC1(C)CN(c2ccc(-c3ccnc4ncnn34)cc2)C1=O 9.3%
CC1OC2C(OC1C)N(S(C)(=O)=O)CCN2S(C)(=O)=O (centres undefined) -3.5%
Cc1ccc(C2NC(=S)NC3=C2N2CCC3CC2)cc1 (centres undefined) 11.9%
Cc1cccc(NC(=O)C2CCN(C(=O)NC3CCCCC3)CC2)c1 -7.7%
O=C(CCl)NNc1cccc(Cl)n1 5.6%
CC(=O)C(C)n1cnc2scc(-c3ccc(C)cc3)c2c1=O (centres undefined) 7.4%
COc1ccc(CN2CCCC(N3CCc4ccccc4C3)C2)c(O)c1 (centres undefined) 5%
COc1ccc(CNC(=O)C2CCN(S(C)(=O)=O)CC2)cc1 -11.1%
CC1CCCC(N2CCN(C(=O)c3ccc(F)cc3)CC2)C1 (centres undefined) 1.1%
O=C(NC(=O)c1ccccc1N1CCCCC1)Nc1ccc(Br)cc1 5.9%
O=c1nc(NO)ccn1C1CCCO1 (centres undefined) 7.6%
